Experimental data as given in PubChem BioAssay.
Unmarked numbers belong to inactive results. For some of these results: Results with a measured potency or affinity are listed apart. Activity calls are given as the source filed them. Unless noted, no rule for the calls is given here.

Key:
[1] = antimalarial activity against Dd2 strain (AID 2302;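 active = growth inhibition above 50% at the single 2 µM test dose, taken to imply half-maximal potency below 2 µM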;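 also: 0% = DMSO untreated growth and 100% = chloroquine plus artemisinin killed control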); settings: P. falciparum Dd2 in RBCs, LDH growth readout, 72 h; at 2 µM; hits give high values
[2] = HepG2 cytotoxicity, primary screen, cytotoxicity control for P. falciparum antimalarial project, cell-based, ATP luminescence (AID 2303;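 active = inhibition above 50%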;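 also: 0% = DMSO wells and 100% = digitonin-killed cells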); settings: HepG2 viability, 24-48 h, at 10 µM, hits give high values
[3] = target: L-lactate dehydrogenase (Plasmodium falciparum (isolate CDC / Honduras)) (UniProt Q27743); assay: PfLDH activity inhibition – cell lysate, 3D7 strain, counter-screen for P. falciparum growth inhibition project (AID 2304);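 also: 0% = vehicle and 100% = reference inhibitor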; settings: P. falciparum 3D7 crude extract, LDH APAD/NBT absorbance; at 2 µM; hits give high values
L-lactate dehydrogenase (Plasmodium falciparum (isolate CDC / Honduras)), sequence (Q27743 whole entry, looked up): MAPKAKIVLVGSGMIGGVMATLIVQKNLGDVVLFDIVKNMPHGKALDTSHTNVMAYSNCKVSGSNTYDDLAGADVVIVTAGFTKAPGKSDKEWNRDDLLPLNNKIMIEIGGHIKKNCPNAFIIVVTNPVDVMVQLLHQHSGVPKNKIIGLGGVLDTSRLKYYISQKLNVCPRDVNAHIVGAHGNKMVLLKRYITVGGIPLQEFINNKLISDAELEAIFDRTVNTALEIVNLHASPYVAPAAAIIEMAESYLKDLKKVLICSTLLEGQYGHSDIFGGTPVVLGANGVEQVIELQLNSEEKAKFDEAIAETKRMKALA

[4] = inhibition of 3D7 malaria parasite growth – strain 3D7 (AID 2306);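 also: 0% = DMSO wells and 100% = chloroquine plus artemisinin control wells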; settings: P. falciparum 3D7 erythrocytic growth, LDH absorbance, 72 h; at 2 µM; hits give high values
[5] = target: Calcium-dependent protein kinase 1 (Plasmodium falciparum (isolate 3D7)) (UniProt P62344); assay: PfCDPK1 kinase inhibitors, biochemical, TCAMS library (AID 1159585; cut-off not given, nearly all actives have IC50 up to about 0.98 µM;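 also: inhibitors leave more ATP so luminescence rises with inhibition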); settings: recombinant PfCDPK1, Kinase-Glo ATP depletion luminescence
Calcium-dependent protein kinase 1 (Plasmodium falciparum (isolate 3D7)), sequence (P62344 whole entry, looked up): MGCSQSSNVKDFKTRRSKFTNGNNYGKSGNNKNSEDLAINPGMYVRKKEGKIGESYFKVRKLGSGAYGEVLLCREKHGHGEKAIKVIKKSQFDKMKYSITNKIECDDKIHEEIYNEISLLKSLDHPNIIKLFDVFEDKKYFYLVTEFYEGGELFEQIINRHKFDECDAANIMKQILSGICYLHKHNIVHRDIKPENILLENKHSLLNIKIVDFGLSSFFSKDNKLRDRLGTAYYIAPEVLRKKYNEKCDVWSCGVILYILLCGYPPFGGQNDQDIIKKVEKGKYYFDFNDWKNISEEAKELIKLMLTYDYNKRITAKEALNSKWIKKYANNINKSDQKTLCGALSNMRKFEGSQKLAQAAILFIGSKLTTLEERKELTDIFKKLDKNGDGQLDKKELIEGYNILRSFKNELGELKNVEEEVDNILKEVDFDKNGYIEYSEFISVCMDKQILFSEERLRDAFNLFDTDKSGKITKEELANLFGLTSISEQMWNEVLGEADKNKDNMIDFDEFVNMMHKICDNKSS

[6] = target: Plasmodium falciparum protein kinase 6 (PK6, PF3D7_1337100) (UniProt Q8IDW1); assay: PfPK6 kinase inhibitors, biochemical, TCAMS library (AID 1159586); settings: recombinant PfPK6, Kinase-Glo ATP depletion luminescence
Plasmodium falciparum protein kinase 6 (PK6, PF3D7_1337100), sequence (Q8IDW1 1-305): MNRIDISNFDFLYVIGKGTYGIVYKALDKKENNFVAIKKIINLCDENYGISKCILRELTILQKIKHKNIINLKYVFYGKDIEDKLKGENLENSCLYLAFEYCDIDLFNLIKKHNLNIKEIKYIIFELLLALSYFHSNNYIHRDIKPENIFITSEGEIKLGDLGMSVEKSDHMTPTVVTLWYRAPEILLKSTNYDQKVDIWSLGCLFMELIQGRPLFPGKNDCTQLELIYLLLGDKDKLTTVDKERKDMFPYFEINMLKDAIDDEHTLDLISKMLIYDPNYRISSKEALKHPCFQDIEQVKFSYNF

[7] = target: Protein kinase 7 (PK7), Plasmodium falciparum 3D7 (PF3D7_0213400) (UniProt Q7YTF7); assay: inhibition of Plasmodium PK7 catalytic activity – biochemical, TCAMS antimalarial set, Kinase-Glo luminescence (AID 1159587); settings: recombinant PfPK7, Kinase-Glo ATP depletion luminescence
Protein kinase 7 (PK7), Plasmodium falciparum 3D7 (PF3D7_0213400), sequence (Q7YTF7 1-343): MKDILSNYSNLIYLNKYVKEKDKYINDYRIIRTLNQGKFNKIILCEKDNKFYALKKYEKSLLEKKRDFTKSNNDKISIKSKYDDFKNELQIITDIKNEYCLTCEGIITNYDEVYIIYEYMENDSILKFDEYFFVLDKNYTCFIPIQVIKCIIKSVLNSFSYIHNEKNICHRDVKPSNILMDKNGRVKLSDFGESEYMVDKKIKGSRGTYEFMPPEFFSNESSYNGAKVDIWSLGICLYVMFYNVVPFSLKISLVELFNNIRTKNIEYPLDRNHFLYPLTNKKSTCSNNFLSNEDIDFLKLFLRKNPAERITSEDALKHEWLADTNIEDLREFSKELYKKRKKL

[8] = target: Calcium-dependent protein kinase 4 (Plasmodium falciparum (isolate 3D7)) (UniProt Q8IBS5); assay: PfCDPK4 kinase inhibitors, biochemical, TCAMS library (AID 1159588; cut-off not given, nearly all actives have IC50 up to about 0.91 µM); settings: recombinant PfCDPK4, Kinase-Glo ATP depletion luminescence
Calcium-dependent protein kinase 4 (Plasmodium falciparum (isolate 3D7)), sequence (Q8IBS5 whole entry, looked up): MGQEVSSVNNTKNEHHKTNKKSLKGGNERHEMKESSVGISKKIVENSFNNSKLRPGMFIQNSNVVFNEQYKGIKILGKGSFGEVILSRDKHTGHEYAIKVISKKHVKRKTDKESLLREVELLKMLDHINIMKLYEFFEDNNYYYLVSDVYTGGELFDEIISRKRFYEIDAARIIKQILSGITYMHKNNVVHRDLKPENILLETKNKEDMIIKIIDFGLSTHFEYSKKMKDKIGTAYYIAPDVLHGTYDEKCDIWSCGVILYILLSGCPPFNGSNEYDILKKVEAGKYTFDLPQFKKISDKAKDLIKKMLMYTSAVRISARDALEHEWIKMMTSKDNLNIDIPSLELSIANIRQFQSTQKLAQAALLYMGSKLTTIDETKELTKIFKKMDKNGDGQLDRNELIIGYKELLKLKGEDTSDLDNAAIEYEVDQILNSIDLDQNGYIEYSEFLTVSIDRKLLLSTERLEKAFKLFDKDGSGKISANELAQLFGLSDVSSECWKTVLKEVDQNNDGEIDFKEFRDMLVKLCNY

Row | SMILES | growth inhibition [1] | inhibition [2] | inhibition [3] | growth inhibition [4] | outcome [5] | outcome [6] | outcome [7] | outcome [8]
1 | O=C(Nc1cccc(-c2cccc(-c3nc4ccccc4[nH]3)c2)c1)Nc1ccc2c(c1)OCO2 | 57% (active) | 25% | -4% | 101% (active) | inactive | inactive | inactive | inactive
2 | CCOC(=O)C1=C(C)NC2=C(C(=O)CC(C)(C)C2)C1c1ccc(Br)cc1 (stereo not given) | 66% (active) | 0% | 2% | 90% (active) | inactive | inactive | inactive | inactive
3 | CCCN1CCN(c2ccc(NS(=O)(=O)c3ccc(C(=O)Nc4ccc(Cl)cc4)cc3)cc2)CC1 | 50% (active) | 4% | -4% | 100% (active) | inactive | inactive | inactive | inactive
4 | O=[N+]([O-])c1cccc(CNCC2CCN(Cc3ccc(C(F)(F)F)cc3)CC2)c1 | 23% | 7% | 2% | 101% (active) | inactive | inactive | inactive | inactive
5 | O=C(/C=C/c1ccc(Cl)c(Cl)c1)NCCCCCN1CCCN(C(=O)Nc2ccc(Br)cc2)CC1 | -4% | 38% | 0% | 99% (active) | inactive | inactive | inactive | inactive
6 | c1ccc2[nH]c(-c3ccc(-c4ccc(CN5CCN(c6ccncc6)CC5)cc4)s3)nc2c1 | 100% (active) | 25% | -5% | 101% (active) | inactive | inactive | inactive | inactive
7 | CCCCCCCc1[nH]c2ccccc2c(=O)c1C | 96% (active) | 48% | 2% | 97% (active) | inactive | inactive | inactive | inactive
8 | CCCCc1ccc(S(=O)(=O)Nc2ccc3c(c2)CCN(Cc2c[nH]c4cnccc24)CC3)cc1 | 12% | 41% | -5% | 99% (active) | inactive | inactive | inactive | inactive
9 | CN(C)Cc1cccc(-c2ccc(NC(=O)c3ccc4c(=O)n(CCN5CCCCC5)cnc4c3)cc2)c1 | 67% (active) | 23% | -1% | 101% (active) | inactive | inactive | inactive | inactive
10 | CCOC(=O)c1[nH]c(-c2cc(Cl)nc(Cl)c2)nc1NC(=S)NCCCN1CCOCC1 | 71% (active) | 13% | 3% | 89% (active) | inactive | inactive | inactive | inactive
11 | CN(C)CCOc1ccc(N2CCN(CCCCNC(=O)c3ccc(/C=C/c4cc(Cl)cc(Cl)c4)cc3)CC2)cc1 | 84% (active) | 97% (active) | 1% | 98% (active) | inactive | inactive | inactive | inactive
12 | Fc1ccccc1CNc1ncc(-c2ccsc2)c(-c2nccs2)n1 | 71% (active) | 11% | -6% | 86% (active) | inactive | inactive | inactive | inactive
13 | CS(=O)(=O)CCNCc1cccc(-c2cc3c(Nc4ccc(OCc5cccc(F)c5)c(Cl)c4)ncnc3s2)c1 | 97% (active) | 5% | 1% | 101% (active) | inactive | inactive | inactive | inactive
14 | Cc1cccc2[nH]c(-c3ccc(-c4cccc(CNCCc5ccncc5)c4)s3)nc12 | 89% (active) | 11% | 2% | 100% (active) | inactive | inactive | inactive | inactive
15 | COc1ccc(NC(=O)Nc2ccc(-c3ccc(-c4nc5c(C)cccc5[nH]4)s3)cc2)cc1 | 96% (active) | 74% (active) | 3% | 100% (active) | inactive | inactive | inactive | inactive
16 | CC(CN(C)C)C(=O)Nc1cccc(-c2ccc(-c3nc4ccccc4[nH]3)s2)c1 (stereo not given) | 47% | 13% | 7% | 100% (active) | inactive | inactive | inactive | inactive
17 | O=C(CSc1nn(-c2ccccc2)c(=S)s1)c1c[nH]c2ccccc12 | 68% (active) | -7% | -1% | 93% (active) | inactive | inactive | inactive | inactive
18 | CO/C(=C\C=C\c1cc2cc(Cl)c(Cl)cc2[nH]1)C(=O)NCCCN1CCN(Cc2ccccc2)CC1 | 65% (active) | 45% | -2% | 94% (active) | inactive | inactive | inactive | inactive

Row | SMILES | growth inhibition [1] | inhibition [2] | inhibition [3] | growth inhibition [4] | outcome [5] | outcome [6] | outcome [7] | outcome [8]
19 | Cc1ccc(NC(=O)NC2CCN(c3ccnc4ccccc34)CC2)cc1 | 52% (active) | 21% | -6% | 97% (active) | inactive | inactive | inactive | inactive
20 | CC1CCCCN1CCCNC(=O)c1cccc(-c2cc3cc(Cl)c(Cl)cc3[nH]2)c1 (stereo not given) | 7% | 22% | -2% | 94% (active) | inactive | inactive | inactive | inactive
21 | Cc1cccc2[nH]c(-c3cccc(-c4ccc(NC(=O)c5cccc(C(N)=O)c5)cc4)c3)nc12 | 61% (active) | 25% | 4% | 100% (active) | inactive | inactive | inactive | inactive
22 | Cc1c(C(=O)Nc2cc(Sc3ccc(F)cc3)cc([N+](=O)[O-])c2)sc2ncn(Cc3ccccc3F)c(=O)c12 | 45% | 2% | 5% | 98% (active) | inactive | inactive | inactive | inactive
23 | O=C(NCC1CCC(C(=O)NCCc2ccc(Cl)c(Cl)c2)CC1)c1ccc(O)c(-c2ccc(Cl)c(Cl)c2)c1 (stereo not given) | 12% | -5% | -1% | 94% (active) | inactive | inactive | inactive | inactive
24 | Cc1cnc(-c2cccc(C(=O)NC3CCC(CCN4CCc5ccc(C#N)cc5CC4)CC3)c2)[nH]1 (stereo not given) | 69% (active) | 23% | 1% | 100% (active) | inactive | inactive | inactive | inactive
25 | COc1ccc(OC)c(-c2ccc(O)c(CNCC(C)c3ccccc3)c2)c1 (stereo not given) | 96% (active) | 26% | -2% | 98% (active) | inactive | inactive | inactive | inactive
26 | Cc1cccc2[nH]c(-c3ccc(-c4cccc(NC(=O)NCc5ccccc5)c4)cc3)nc12 | 0% | 25% | -6% | 95% (active) | inactive | inactive | inactive | inactive
27 | CCOC(=O)C(NC(=O)c1ccc([N+](=O)[O-])o1)C(C)C (stereo not given) | 8% | -3% | 0% | 87% (active) | inactive | inactive | inactive | inactive
28 | Oc1ccc2nc(NCCCc3ccccc3)nc(NCCc3ccccc3)c2c1 | 88% (active) | 31% | -3% | 99% (active) | inactive | inactive | inactive | inactive
29 | CN1CCc2ccc(NC(=O)Nc3cccc([N+](=O)[O-])c3)cc2C1 | 3% | -5% | 0% | 87% (active) | inactive | inactive | inactive | inactive
30 | Nc1nc(-c2ccc3c(Nc4ccc(F)c(Cl)c4)ccnc3c2)cs1 | 88% (active) | 13% | 0% | 100% (active) | inactive | inactive | inactive | inactive
31 | FC(F)(F)c1ccc2nccc(NN=Cc3cccc(Cl)c3)c2c1 | 2% | -3% | -8% | 97% (active) | inactive | inactive | inactive | inactive
32 | CCCCN1CCN(CCCNc2c3ccccc3nc3ccccc23)CC1 | 70% (active) | 26% | -7% | 101% (active) | inactive | inactive | inactive | inactive
33 | Cc1[nH]c(C)c(-c2ccc(OCc3ccccc3)cc2)c(=O)c1Br | 96% (active) | 19% | -2% | 97% (active) | inactive | inactive | inactive | inactive
34 | COc1cccc(C(=O)NC(c2ccccc2OC)c2cc(Cl)c3cccnc3c2O)c1 (stereo not given) | 36% | 58% (active) | 4% | 91% (active) | inactive | inactive | inactive | inactive
35 | CCOc1cc(C(=O)NCCN2CCCCC2)ccc1-c1nc2ccc(Cl)cc2[nH]1 | 8% | 4% | -3% | 99% (active) | inactive | inactive | inactive | inactive
